Results from PubChem BioAssay AID588477 (NMMLSC, 2011).
Values without a mark were called inactive.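 Rule for the calls: active = valid curve fit with half-effect dose at most 10 µM and total binding change across doses of 30 points or more; inactive = the rest.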

Test: inhibitors of Bodipy-GTP binding across eight GTPases, SAR follow-up, selectivity assay for Cdc42 probe extension project, biochemical, round 1 SAR, Mg buffer, multiplex flow cytometry (AID 588477)
Conditions: GST-GTPase beads, Ras constitutively active; series mostly up to 100 µM; percent response (remaining binding): at the top concentration

SMILES | percent response (remaining binding) [%]
NS(=O)(=O)c1ccc(N2N=C(c3ccccc3)CC2c2ccccc2)cc1 (stereo not drawn) | 29.9
O=C(C#Cc1ccccc1)c1cccc([N+](=O)[O-])c1 | 28.2
COc1ccc(C2CC(c3ccccc3)=NN2c2ccc(S(N)(=O)=O)cc2)cc1 (stereo not drawn) | -36.9
